14 compounds from PubChem BioAssay can be followed below.

Calls of active or inactive are those of the source.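 The calls were made as follows, unless noted: active = inhibition at or above 50% at 10 µM; inactive = inhibition below 50%.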

A short description of assay [1]: inhibitors of TNFa-induced NFkB p65 translocation, primary screen, imaging, HUVEC, MLSMR starter and 10KST1 sets (AID 438;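 active = inhibition above 20% together with a positive visual image hit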;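 also: compound added about 3h40 before a 20 min TNFalpha stimulation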;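 as to inhibition: signal is the nuclear over cytoplasmic p65 intensity ratio per well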). The settings on record: HUVEC TNFa-induced p65 nuclear translocation; cell count: measured here: nuclei count (cytotoxicity indicator), at 2.08 µM; inhibition: at 2 µM, stronger effect = higher value, 0% TNFa-plus-vehicle, 100% no-TNFa wells.
The nature of assay [2]: inhibitors of mutant huntingtin aggregation, primary screen, imaging, exon1htt(103Q)mCFP cells, high-content imaging (AID 483;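 active = visual image review flags a hit and inhibition of aggregation exceeds 20%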;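 also: compound exposure lasted 3 days before fixation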;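 as to nuclei count: percent of the per-plate median nuclei count of sample wells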). The settings on record: exon1htt(103Q)mCFP cell line, aggregate imaging, at 2 µM; inhibition of aggregation: stronger effect = higher value; nuclei count: measured here: cell count, toxicity.
Assay [3] in a line: inhibitors of E-selectin induction by TNFa, primary screen, imaging, HUVEC, immunofluorescence, MLSMR starter and 10KST1 sets (AID 487;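 active = visually confirmed hit in the image check and inhibition above 20%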;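 as to inhibition: signal is fraction of cell area covered by stained E-selectin grains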;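 as to nuclei count: 100% = median nuclei count of all wells on the same plate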). Conditions: HUVEC TNFalpha-induced E-selectin immunofluorescence imaging, at 2 µM; inhibition: stronger effect = higher value; nuclei count: measured here: cell number, toxicity.
Assay [4] deals with Voltage-gated potassium channel subunit beta-2 (Rattus norvegicus) (UniProt P62483). The assay can be described thus: KvBeta enzyme negative modulators, primary screen, biochemical, NADPH fluorescence (AID 622;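 active = fluorescence slope higher than the sample average by over 3 SD, cut at about -0.22 in these data, passing the limit was not always enough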;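 also: slope of raw intensity against log time taken from 70 to 1610 s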). The settings on record: recombinant KvBeta, 4-cyanobenzaldehyde reduction, at 10 µM, stronger effect = higher value.
Sequence of Voltage-gated potassium channel subunit beta-2 (Rattus norvegicus) (P62483 whole entry, looked up): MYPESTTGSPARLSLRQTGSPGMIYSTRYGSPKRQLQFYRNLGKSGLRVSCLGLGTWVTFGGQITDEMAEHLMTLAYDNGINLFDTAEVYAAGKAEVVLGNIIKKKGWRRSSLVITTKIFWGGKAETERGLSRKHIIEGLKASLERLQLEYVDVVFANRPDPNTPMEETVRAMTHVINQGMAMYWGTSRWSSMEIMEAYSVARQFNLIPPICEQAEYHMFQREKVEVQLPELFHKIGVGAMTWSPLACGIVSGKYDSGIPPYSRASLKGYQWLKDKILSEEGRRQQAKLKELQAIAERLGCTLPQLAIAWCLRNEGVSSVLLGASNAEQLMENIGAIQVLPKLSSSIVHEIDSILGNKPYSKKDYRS
For assay [5] the target is unchanged. The assay can be described thus: KvBeta positive modulators, primary screen, biochemical, NADPH fluorescence (AID 623;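 active = NADPH fluorescence slope more negative than the mean of all samples by about 3 SD, 99.7% confidence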;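 also: fluorescence intensity change per second fitted from 20 to 320 s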). Conditions: Recombinant KvBeta, NADPH fluorescence decrease slope, 10 min; at 10 µM; stronger effect = lower value.
The target in assay [6] is Alpha-2C adrenergic receptor (Homo sapiens) (UniProt P18825). The assay can be described thus: modulators of alpha2C/GIRK thallium flux, primary screen, cell-based, HEK293 alpha2C/GIRK1/2 (AID 624;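 active = fluorescence slope after compound addition differing from the mean of all screened samples at 99.7% confidence, in either direction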;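 also: slope of fluorescence ratio to pre-addition baseline per second over 15 to 24 s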). The settings on record: thallium flux BTC fluorescence, at 10 µM, actives lie on both sides.
Sequence of Alpha-2C adrenergic receptor (Homo sapiens) (P18825 whole entry, looked up): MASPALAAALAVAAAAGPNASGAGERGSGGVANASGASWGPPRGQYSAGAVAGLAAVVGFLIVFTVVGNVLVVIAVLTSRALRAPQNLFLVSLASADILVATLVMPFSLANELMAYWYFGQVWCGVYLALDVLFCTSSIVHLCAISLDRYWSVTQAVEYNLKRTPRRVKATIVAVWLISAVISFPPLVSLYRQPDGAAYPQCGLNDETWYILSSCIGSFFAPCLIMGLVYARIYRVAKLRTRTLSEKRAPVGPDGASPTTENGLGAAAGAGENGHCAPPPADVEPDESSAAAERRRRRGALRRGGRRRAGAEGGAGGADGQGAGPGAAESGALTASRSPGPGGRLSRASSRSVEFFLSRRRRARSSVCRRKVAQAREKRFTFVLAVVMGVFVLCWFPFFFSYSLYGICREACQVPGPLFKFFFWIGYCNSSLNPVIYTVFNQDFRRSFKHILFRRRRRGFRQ
Assay [7] is described as follows: inhibitors of Sendai virus-induced IRF3 signaling, primary screen, TLR/RLR signaling modifier project, cell-based, Sendai virus stimulus, luciferase, 10K MLSCN set (AID 602276).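 Also: firefly luciferase from ISG56 promoter only with Renilla not read in this screen; 0% = Sendai virus plus DMSO and 100% = medium plus DMSO without virus.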 Conditions: HEK293 RL24 IRF3 luciferase reporter, at 10 µM, stronger effect = higher value. (In general: Reporter assays use an easily measured gene product as a stand-in for the process of interest.)

Assay [8] is described as follows: inhibitors of poly I:C-induced TLR3 signaling, primary screen, cell-based, poly I:C stimulus, luciferase, 10K MLSCN set (AID 602277;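 active = inhibition of the reporter signal at or above 50%; inactive = inhibition below 50%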). Conditions: HEK293-TLR3 RL24 IRF3 luciferase reporter, at 10 µM, stronger effect = higher value.

Take `COCCNC(=O)CN1CCN(Cc2cccc(Cl)c2)C1=O`: the cell count in assay [1] turned out to be 752. Also, the inhibition in assay [1] was -11.6% (inactive); in assay [3] it was -47.9% (inactive); in assay [7], 6.1% (inactive); in assay [8] it was 16.8% (inactive). In assay [2], the inhibition of aggregation was 28.6% (inactive). Also, the results for the nuclei count in assay [2] and in assay [3] were 69.7% and 125%, respectively. For the same compound, the fluorescence slope in assay [4] is -0.536 (inactive). In addition, the NADPH fluorescence slope in assay [5] is -4.6e-05 (inactive). Also, the slope in assay [6] is 0.00677 (inactive).

`CCOc1ccccc1-n1nnnc1SCC(=O)Nc1cc2oc3ccccc3c2cc1OC`: the cell count in assay [1] stood at 374. The inhibition in assay [1] is -2.9% (inactive); in assay [3], -108% (inactive); in assay [7], -7.46% (inactive); in assay [8] it was 15.7% (inactive). The inhibition of aggregation in assay [2] was 4.8% (inactive). Besides, the results for the nuclei count in assay [2] and in assay [3] were 99.1% and 118%, respectively. The fluorescence slope in assay [4] was -0.568 (inactive). The NADPH fluorescence slope in assay [5] is 2.4e-05 (inactive). Further, the slope in assay [6] is 0.00931 (inactive).

For the compound `CCOc1ccccc1N(CC(=O)N1CCCCCC1)S(C)(=O)=O`, the cell count in assay [1] stood at 358. Besides, the inhibition in assay [1] is -10% (inactive); in assay [3], -83.5% (inactive); in assay [7] it was 9.48% (inactive); in assay [8] it was 19.4% (inactive). Besides, in assay [2], the inhibition of aggregation was -1.2% (inactive). In addition, the nuclei count in assay [2] and in assay [3] was 117% in each case. Further, the fluorescence slope in assay [4] is -0.447 (inactive). The NADPH fluorescence slope in assay [5] was -1.3e-05 (inactive). The slope in assay [6] was 0.00598 (inactive).

As for `CCOC(=O)Cn1c(CN2CCOCC2)nc2c1c(=O)[nH]c(=O)n2C`, in assay [1], the cell count was 507. Also, the inhibition is -1% (inactive) in assay [1], -6% (inactive) in assay [3], 15.2% (inactive) in assay [7] and 27.7% (inactive) in assay [8]. Besides, in assay [2], the inhibition of aggregation is -19.1% (inactive). The nuclei count in assay [2] was 102%; in assay [3], 118%. In assay [4], the fluorescence slope is -0.601 (inactive). Besides, the NADPH fluorescence slope in assay [5] is -4.7e-05 (inactive). For the same compound, the slope in assay [6] is 0.00569 (inactive).

With `CCc1ccc(NC(=O)CS(=O)CC(=O)NC(C)CCc2ccco2)cc1` (centres undefined), the cell count in assay [1] came to 388. Besides, the inhibition in assay [1] is 0.6% (inactive); in assay [3], -203% (inactive); in assay [7], 5.19% (inactive); in assay [8], 13.9% (inactive). The inhibition of aggregation in assay [2] was 18.9% (inactive). The nuclei count in assay [2] amounted to 94.8%; in assay [3] it was 116%. The fluorescence slope in assay [4] is -0.484 (inactive). Besides, in assay [5], the NADPH fluorescence slope was -1.8e-05 (inactive). For the same compound, the slope in assay [6] was 0.00694 (inactive).

Regarding `CCOc1ccccc1N1CCN(C(=O)c2ccncc2)CC1`, the cell count in assay [1] came out at 428. For the same compound, the inhibition was -1.5% (inactive) in assay [1], 11.7% (inactive) in assay [3], -5.17% (inactive) in assay [7] and 15.5% (inactive) in assay [8]. Besides, in assay [2], the inhibition of aggregation was 12.2% (inactive). The nuclei count in assay [2] turned out to be 90.1%; in assay [3] it was 105%. Also, in assay [4], the fluorescence slope is -0.421 (inactive). The NADPH fluorescence slope in assay [5] is -0.000112 (inactive). Further, the slope in assay [6] was 0.00573 (inactive).

For the compound `O=S(=O)(c1ccc2c(c1)OCCO2)N1CCC(n2nnc3cc(F)ccc32)CC1`, the cell count in assay [1] came to 577. The inhibition in assay [1] was -9.9% (inactive); in assay [3], -24.6% (inactive); in assay [7], 17.3% (inactive); in assay [8], 17.7% (inactive). In addition, the inhibition of aggregation in assay [2] is 1.5% (inactive). In addition, the nuclei count in assay [2] is 78%; in assay [3], 103%. Besides, in assay [4], the fluorescence slope was -0.5 (inactive). The NADPH fluorescence slope in assay [5] was -3e-05 (inactive). Moreover, the slope in assay [6] was 0.00521 (inactive).

For `CCC(C(=O)NC1CCCC1)N(Cc1ccco1)C(=O)Cn1nnc(-c2ccc(C)cc2)n1` (centres undefined), the cell count in assay [1] came out at 478. Moreover, the inhibition was 1.7% (inactive) in assay [1], -150% (inactive) in assay [3], 10.8% (inactive) in assay [7] and -7.83% (inactive) in assay [8]. In assay [2], the inhibition of aggregation is 10.6% (inactive). Also, the nuclei count in assay [2] was 114%; in assay [3] it was 112%. Besides, the fluorescence slope in assay [4] was -0.617 (inactive). Further, in assay [5], the NADPH fluorescence slope is -1.6e-05 (inactive). The slope in assay [6] is 0.0026 (inactive).

Turning to `CCOC(=O)Nc1ccc2c(CN3C(=O)NC4(CCCC4)C3=O)cc(=O)oc2c1`, the cell count in assay [1] is 744. Further, the inhibition in assay [1] was 3.5% (inactive); in assay [3], -149% (inactive); in assay [7] it was 0.299% (inactive); in assay [8], -13.9% (inactive). The inhibition of aggregation in assay [2] is -24.7% (inactive). Besides, the results for the nuclei count in assay [2] and in assay [3] were 99.9% and 153%, respectively. For the same compound, in assay [4], the fluorescence slope is -0.229 (inactive). For the same compound, the NADPH fluorescence slope in assay [5] was -2.4e-05 (inactive). Moreover, in assay [6], the slope was 0.00554 (inactive).

In the case of `Cc1cc(C)n2nc(SCC(=O)N(C)c3ccccc3)nc2n1`, the cell count in assay [1] stood at 370. In addition, the inhibition is -5.3% (inactive) in assay [1], -24.2% (inactive) in assay [3], 5.25% (inactive) in assay [7] and 24.1% (inactive) in assay [8]. The inhibition of aggregation in assay [2] is -25.2% (inactive). The nuclei count in assay [2] was 115%; in assay [3] it was 103%. Besides, the fluorescence slope in assay [4] was -0.462 (inactive). Further, in assay [5], the NADPH fluorescence slope was -4.2e-05 (inactive). In addition, in assay [6], the slope is 0.0068 (inactive).

`COc1cccc(C2CC(c3ccc(C)cc3)Nc3nc(N)nn32)c1` (centres undefined): the cell count in assay [1] is 538. Further, the inhibition in assay [1] is 2.3% (inactive); in assay [3] it was 28% (inactive); in assay [7] it was -7.82% (inactive); in assay [8] it was 16.6% (inactive). Also, the inhibition of aggregation in assay [2] was 23.1% (inactive). Further, the results for the nuclei count in assay [2] and in assay [3] were 102% and 101%, respectively. For the same compound, the fluorescence slope in assay [4] is -0.564 (inactive). In addition, the NADPH fluorescence slope in assay [5] was 4e-05 (inactive). For the same compound, the slope in assay [6] is 0.0074 (inactive).

As to `O=C(c1cccs1)N(Cc1ccco1)Cc1cc2ccccc2[nH]c1=O`, the cell count in assay [1] is 420. Moreover, the inhibition is 6.2% (inactive) in assay [1], -40% (inactive) in assay [3], -11% (inactive) in assay [7] and -8.09% (inactive) in assay [8]. The inhibition of aggregation in assay [2] was -7.1% (inactive). Further, the nuclei count came to 107% in assay [2] and 84.3% in assay [3]. The fluorescence slope in assay [4] was -0.343 (inactive). Further, in assay [5], the NADPH fluorescence slope is -3.2e-05 (inactive). For the same compound, the slope in assay [6] is 0.00483 (inactive).

Take `CC1Cc2ccccc2N1C(=O)c1cnsn1` (centres undefined): the cell count in assay [1] was 623. The inhibition is -4.5% (inactive) in assay [1], -138% (inactive) in assay [3], -9.05% (inactive) in assay [7] and -3.1% (inactive) in assay [8]. For the same compound, the inhibition of aggregation in assay [2] is -10.5% (inactive). The nuclei count worked out at 103% in assay [2] and 111% in assay [3]. For the same compound, in assay [4], the fluorescence slope is -0.489 (inactive). In addition, in assay [5], the NADPH fluorescence slope was -0.000237 (inactive). In addition, the slope in assay [6] was 0.00637 (inactive).

For the compound `CCCN(CCC)C(=O)C1CCN(c2cc(C)nc3c(-c4ccc(OC)c(OC)c4)c(C)nn23)CC1`, in assay [1], the cell count was determined as 651. Further, the inhibition in assay [1] was 6.6% (inactive); in assay [3], -68.7% (inactive); in assay [7], 4.7% (inactive); in assay [8], 7.43% (inactive). Besides, the inhibition of aggregation in assay [2] is -2.4% (inactive). For the same compound, the nuclei count in assay [2] was 91.7%; in assay [3], 124%. In assay [4], the fluorescence slope was -0.492 (inactive). Moreover, in assay [5], the NADPH fluorescence slope was -2.2e-05 (inactive). Besides, the slope in assay [6] was 0.00708 (inactive).

The term inhibition denotes the drop in the measured response relative to a control, in per cent.
